Compounds with a hit are over-represented: about 2.3% of the library has one in this group of screens.
Nrf2 activator: Nrf2 pathway activation; AREc32 ARE-luciferase reporter (MCF7-derived line), luminescence, 24 h; Potency, µM (highest dose often 46.1 µM), for inactives: at the highest dose activation, actives largely listed as activators; hit rate 0.31% among 410,000; AID 624171; further: % of control where 0% means no effect; nearly all actives have a fitted effect of over 65% in size
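AREc32 cells carrying an ARE-driven firefly luciferase, 1000 cells/well in OPTI-MEM with 5% FBS, dosed after overnight attachment and incubated 24 hr at 37 deg C. Steady-Glo luminescence read after 30 min at RT.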
A549 viability: A549 cytotoxicity, counter-screen for Nrf2 inhibitors; hit rate 0.16% among 390,000; A549 ARE-Fluc cells, CellTiter-Fluor viability, 18-24 h; AID 504648; Potency, µM (titrated, usually from 46 µM), for inactives: top-dose activity change, negative = cytotoxicity, actives largely listed as inhibitors; further: on the % scale 0 is the no-effect control and ±100 the full control effect
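A549 ARE-Fluc cells in 5% FBS OPTI-MEM, 5000 cells/well, rested 2 h then exposed to compounds in concentration-response for 18-24 h at 37 °C. Viability by CellTiter-Fluor fluorescence (Ex 405/Em 525) after 30 min; luciferase luminescence (BugLite, 15 min, RT) read afterwards.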
Nrf2 inh: inhibitors of Nrf2 signaling | A549 ARE-Fluc reporter, luciferase luminescence, 18-24 h | Potency, µM (top dose mostly 46 µM), for the others: top-dose activity change, negative = inhibition, most hits filed as inhibitors | hit rate 2.1% among 360,000; further: on the % scale 0 is the no-effect control and ±100 the full control effect; nearly all actives have a fitted effect of over 60% in size
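Quantitative HTS in A549 cells stably bearing an antioxidant response element-firefly luciferase construct. Inhibition of Nrf2-driven transcription was scored by luminescence after 18-24 h of compound exposure at 37 °C.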
Rango dissoc inh: inhibitors of RanGTP-induced Rango-importin beta complex dissociation; Biochemical FRET Rango-importin beta, RanGTP-induced dissociation; Potency, µM (highest dose often 46.1 µM), without a hit: top-dose activity change, negative = inhibition; hit rate 0.071% among 340,000; AID 540253; calls by dose curve; further: % of control where 0% means no effect; nearly all actives have a fitted effect of over 45% in size
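Rango/importin beta premix (0.1/0.25 uM final), PBS + 1 mM DTT + 0.02% Tween-20 + 0.1% BSA; cpd 5 min RT; FRET pre-read; + RanGTP-RCC1 (0.6 uM Ran, 2 mM GTP, 0.2 uM RCC1); 45 min RT; FRET post-read, ex 430, em 486/530 nm.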
Rango complex inh: Rango-importin beta binding inhibition. Potency, µM (doses to about 92.2 µM), for inactives: top-dose inhibition of complex formation. Rango CFP/YFP FRET sensor + importin beta, 45 min. hit rate 0.031% among 340,000. Q14974; calls by dose curve;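 further: 0% = DMSO wells and 100% = buffer wells lacking importin beta; nearly all actives have a fitted effect of over 15% in size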
Target sequence (Q14974 whole entry, looked up): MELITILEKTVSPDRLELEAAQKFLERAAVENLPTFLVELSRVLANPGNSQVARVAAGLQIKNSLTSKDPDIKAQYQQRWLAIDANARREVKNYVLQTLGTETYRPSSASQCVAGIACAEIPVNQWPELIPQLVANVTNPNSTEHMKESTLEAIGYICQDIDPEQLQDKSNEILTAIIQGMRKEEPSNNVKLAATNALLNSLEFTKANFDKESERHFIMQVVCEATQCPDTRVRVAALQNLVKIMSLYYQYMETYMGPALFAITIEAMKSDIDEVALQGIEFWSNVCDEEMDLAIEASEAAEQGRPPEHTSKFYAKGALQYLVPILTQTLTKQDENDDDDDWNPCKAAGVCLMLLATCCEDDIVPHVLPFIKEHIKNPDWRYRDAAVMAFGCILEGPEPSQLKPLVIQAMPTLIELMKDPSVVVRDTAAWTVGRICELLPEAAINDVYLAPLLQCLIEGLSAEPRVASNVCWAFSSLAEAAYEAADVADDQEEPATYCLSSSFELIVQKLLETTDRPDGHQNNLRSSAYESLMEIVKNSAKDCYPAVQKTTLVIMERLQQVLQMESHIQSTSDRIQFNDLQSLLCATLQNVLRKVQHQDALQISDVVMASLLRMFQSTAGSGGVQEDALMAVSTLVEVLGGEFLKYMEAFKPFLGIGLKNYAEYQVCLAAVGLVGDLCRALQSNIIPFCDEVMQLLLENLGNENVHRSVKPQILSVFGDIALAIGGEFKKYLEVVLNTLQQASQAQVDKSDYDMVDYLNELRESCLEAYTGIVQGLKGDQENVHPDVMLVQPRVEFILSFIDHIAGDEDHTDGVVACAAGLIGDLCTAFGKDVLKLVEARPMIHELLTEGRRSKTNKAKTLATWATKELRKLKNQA
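FRET biosensor Rango (snurportin 1 IBB between N-terminal EYFP and C-terminal Cerulean), 50 nM in PBS/1 mM DTT/0.02% Tween-20/0.1% BSA, preincubated 5 min RT with compound; 0.125 microM importin beta added, 45 min RT, CFP/YFP FRET ratio read.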
An asterisk follows results filed as active; [ ] = dose if it differs, or a comment. Unless noted, the call rests on the fitted dose curve; in most records, active means well fitted curve in the direction sought with a large enough effect; inconclusive means small, poorly fitted or top-dose-only effect, or another doubt; inactive means no such curve, though single readings can be large; an effect the other way counts as inactive or inconclusive. Potency means the concentration at half of the fitted maximal effect.

`Cc1ccc(OCC(=O)c2cc(C)n(Cc3cccs3)c2C)c([N+](=O)[O-])n1` gave Nrf2 activator 0%, A549 viability -6%, Nrf2 inh 12µM*, Rango dissoc inh 7% and Rango complex inh -6%.
Screening CCOC(=O)c1c(C)nc(-c2ccccc2)nc1N returned Nrf2 activator 13µM*, A549 viability -15%, Nrf2 inh inconclusive, Rango dissoc inh 7% and Rango complex inh -5%.
`CN(Cc1ccccc1)C(=O)c1ccc(CSc2nc3cccnc3n2Cc2ccccc2)cc1` gave Nrf2 activator -5%, A549 viability inconclusive and Nrf2 inh 21µM*.
COCc1cc(C)nc(SCC(=O)Oc2ccc(Cl)cc2)c1C#N was read as Nrf2 activator 4%, A549 viability -4%, Nrf2 inh 7%, Rango dissoc inh 9.2µM* and Rango complex inh inconclusive.
Screening Cc1ccc(-c2nc(Nc3cccc(O)c3)c3ccccc3n2)cc1 returned Nrf2 activator 6%, A549 viability 8%, Nrf2 inh 2%, Rango dissoc inh 0% and Rango complex inh -1%.
For CCOC(=O)c1ccc(N2C(=O)c3[nH]nc(-c4ccc(C)cc4)c3C2c2ccc(O)c(OCC)c2)cc1 (centres undefined) the results were Nrf2 activator 13%, A549 viability -10% and Nrf2 inh 21µM*.
`COc1cccc(/C=C2\SC(=S)N(C(C)C(=O)NC3C=CS(=O)(=O)C3)C2=O)c1` (centres undefined) gave Nrf2 activator 18µM*, A549 viability 3%, Nrf2 inh 2%, Rango dissoc inh 3% and Rango complex inh -1%.
For COc1ccc(NC(=O)CC2C(=O)N(c3ccc(C)cc3)C(=O)N2Cc2cccnc2)cc1 (centres undefined) the results were Nrf2 activator 0%, A549 viability -2% and Nrf2 inh -6%.
Cc1ccc(Cn2c(SCc3ccc(C(=O)N4CCCCC4)cc3)nc3ccncc32)cc1 was read as Nrf2 activator 0%, A549 viability -16% and Nrf2 inh inconclusive.
`CCCCN(CC)Cc1c(O)ccc2c3c(c(=O)oc12)CCC3` gave Nrf2 activator -1%, A549 viability -2%, Nrf2 inh 2%, Rango dissoc inh -27% and Rango complex inh inconclusive.
O=C1N/C(=N/N=C/c2ccco2)SC1Cc1ccccc1 (centres undefined) was read as Nrf2 activator inconclusive, A549 viability 0%, Nrf2 inh 0%, Rango dissoc inh -1% and Rango complex inh -2%.
Cc1nnc(SCC(=O)NC2CCCCC2)n1N was read as Nrf2 activator 0%, A549 viability 2%, Nrf2 inh 2%, Rango dissoc inh 2% and Rango complex inh 5%.
Brc1ccc(-c2cc3c(N4CCN(c5ccccc5)CC4)nccn3n2)cc1 was read as Nrf2 activator 0%, A549 viability -2% and Nrf2 inh 3%.
Screening Cc1ccc(NC(=O)c2ccc(S(=O)(=O)NCc3cccnc3)cc2)c(C)c1 returned Nrf2 activator 4%, A549 viability 1%, Nrf2 inh -16%, Rango dissoc inh -4% and Rango complex inh 0%.
`Cc1cc(C)c2c(N)c(C(=O)c3ccc(Br)cc3)oc2n1` gave Nrf2 activator 1.8µM*, A549 viability 1%, Nrf2 inh 17%, Rango dissoc inh inconclusive and Rango complex inh inconclusive.
Screening O=C1S/C(=C/c2ccc(N3CCOCC3)o2)C(=O)N1Cc1ccc(F)cc1 returned Nrf2 activator 1%, A549 viability 3%, Nrf2 inh 19%, Rango dissoc inh inconclusive and Rango complex inh inconclusive.
`CCN(CC)CC(C)(C)C(=O)/C=C/c1ccc(/C=C/C(=O)C(C)(C)CN(CC)CC)cc1` gave Nrf2 activator -4%, A549 viability 16µM*, Nrf2 inh 21µM*, Rango dissoc inh 6% and Rango complex inh 0%.
O=S(=O)(c1ccccc1)N1CCN(C(=S)NC2CCCC2)CC1 was read as Nrf2 activator 0%, A549 viability inconclusive, Nrf2 inh 6%, Rango dissoc inh -8% and Rango complex inh -1%.
For Cc1ccc(S(=O)(=O)Nc2ccc3c(c2)OCCO3)cc1 the results were Nrf2 activator 2%, A549 viability 10%, Nrf2 inh -3%, Rango dissoc inh -16% and Rango complex inh -4%.
Screening CCOC(=O)c1c(NC(=O)c2cc3n(n2)C(C(F)(F)F)CC(c2cccs2)N3)sc(C)c1C (centres undefined) returned Nrf2 activator 0%, A549 viability -14%, Nrf2 inh -14%, Rango dissoc inh 33% and Rango complex inh 3%.
For Cc1ccc(OCCSc2nc3ccccc3n2CC(=O)N2CCOCC2)cc1 the results were Nrf2 activator 3%, A549 viability 0% and Nrf2 inh 18µM*.
`CC(=O)Oc1ccccc1/C=C/c1ccc2ccccc2[n+]1C` gave Nrf2 activator 11µM*, A549 viability inconclusive, Nrf2 inh inconclusive, Rango dissoc inh -10% and Rango complex inh -2%.
`COc1ccc(-n2c(-c3ccc(Br)cc3)c[n+]3c2CCCCC3)cc1` gave Nrf2 activator 3%, A549 viability -2%, Nrf2 inh inconclusive, Rango dissoc inh -17% and Rango complex inh 2%.
Cn1c(=O)cc(SCC(=O)N2CCCC2)c2ccccc21 was read as Nrf2 activator 1%, A549 viability 6%, Nrf2 inh -13%, Rango dissoc inh 1% and Rango complex inh 1%.
For O=C(Nc1ccc(N2CCN(C(=O)c3ccc(Cl)cc3)CC2)cc1)c1ccc([N+](=O)[O-])o1 the results were Nrf2 activator 6.3µM*, A549 viability inconclusive, Nrf2 inh 21µM*, Rango dissoc inh -13% and Rango complex inh 0%.
`CC(=O)c1ccc(NC(=O)c2ccc(-c3nc(CSc4ccc(C)cc4)c(C)o3)cc2)cc1` gave Nrf2 activator 1%, A549 viability -12% and Nrf2 inh inconclusive.
For Cc1ccc(/C=C/C(O)=C2/C(=O)N(C)C3(C)CC2c2ccccc2O3)cc1 (centres undefined) the results were Nrf2 activator inconclusive, A549 viability -8%, Nrf2 inh inconclusive, Rango dissoc inh 6% and Rango complex inh -1%.
CCc1cc(C(=O)NC2CCCN(Cc3ccccc3F)C2)n(C)n1 (centres undefined) was read as Nrf2 activator 0%, A549 viability -9%, Nrf2 inh 13µM*, Rango dissoc inh 0% and Rango complex inh 7%.

Screening results: PubChem, National Center for Advancing Translational Sciences (NCATS)
